From PubChem BioAssay AID1851 (National Center for Advancing Translational Sciences (NCATS), 2009)
Several values for one entry are separate records, joined by “and”; a condition that tells them apart may be missing. Identical values can stand only once. The campaign covered roughly 16,000 compounds. About 4,000 (25%) were called active. Roughly 26% stayed inconclusive and do not appear here. Calls come from the whole dose curve; as a rule, active = well fitted curve in the direction sought with a large enough effect; inconclusive = small, poorly fitted or top-dose-only effect, or effect the other way; inactive = no such curve, though single readings can be large or run the other way. Only a sample is shown.

molecular target: Cytochrome P450 2C9 (Homo sapiens) (UniProt P11712); assay: Cytochrome panel assay with activity outcomes; conditions: recombinant CYP, pro-luciferin dealkylation, luminescence, p450-cyp2c9; series mostly up to 57.1 µM; activity, negative = inhibition: at the top concentration
Sequence (P11712 whole entry, looked up): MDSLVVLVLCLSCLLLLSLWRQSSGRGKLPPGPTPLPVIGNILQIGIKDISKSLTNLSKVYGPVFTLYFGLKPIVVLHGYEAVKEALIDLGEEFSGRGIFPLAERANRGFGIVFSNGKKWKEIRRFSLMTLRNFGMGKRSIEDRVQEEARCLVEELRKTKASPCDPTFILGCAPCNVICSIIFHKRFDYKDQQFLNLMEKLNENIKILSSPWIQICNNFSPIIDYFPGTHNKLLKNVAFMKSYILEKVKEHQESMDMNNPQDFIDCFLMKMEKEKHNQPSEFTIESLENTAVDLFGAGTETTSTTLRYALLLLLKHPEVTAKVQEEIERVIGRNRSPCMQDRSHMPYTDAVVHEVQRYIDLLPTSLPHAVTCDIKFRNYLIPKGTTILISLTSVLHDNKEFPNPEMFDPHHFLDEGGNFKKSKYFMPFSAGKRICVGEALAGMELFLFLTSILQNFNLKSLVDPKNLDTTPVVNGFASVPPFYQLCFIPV
% is set by controls: 0 for no effect and ±100 for the full control effect.

| SMILES | activity, negative = inhibition | AC50 |
| --- | --- | --- |
| CCC(C)NS(=O)(=O)c1ccc(NC(=O)CCC2CCCCC2)cc1 (centres undefined) | -16.8% (inactive) | – |
| CS(=O)(=O)N1CCCC(C(=O)N2CCc3ccccc3C2)C1 (centres undefined) | -20% (inactive) | – |
| Cc1nn(C(C)C(=O)N2CCc3ccccc32)c(C)c1[N+](=O)[O-] (centres undefined) | – | 11.2 µM (active) |
| COc1ccc(NC(=O)c2cc(S(=O)(=O)N3CCS(=O)(=O)CC3)ccc2Cl)cc1 | -7.18% (inactive) | – |
| CO[C@H]1COC(=O)[C@H](C)NC(=O)C/C=C\[C@@H](C)[C@@H](NS(=O)(=O)c2ccc(C)cc2)COC(=O)[C@H](OCc2ccccc2)/C=C\[C@@H]1C | -22.3% [at 11.4 µM] (inactive) | – |
| C=CCNc1nc(-c2ccc(Cl)cc2)cs1 | – | 22.4 µM (active) |
| CN(C)C(=O)c1ccc(-c2cc(NCc3cccnc3)ncn2)cc1 | 17.1% [at 2.29 µM] (inactive) | – |
| COC(=O)[C@@]1(Cc2ccccc2)[C@@H]2C(=CC(=O)[C@H]2CC(=O)C(=O)N(C)C)CN1C(=O)c1ccccc1 | -29% (inactive) | – |
| COCc1cc(=O)[nH]c2cc(NC(=O)C(F)(F)F)c(C)cc12 | 10.5% (inactive) | – |
| CCCCc1n[nH]c2c1/C(=N/O)CC(c1ccccc1)C2 (centres undefined) | – | 2 µM (active) |
| CN(C/C=C\c1ccccc1)Cc1cccc2ccccc12 | -24.2% [at 25.6 µM] (inactive) | – |
| C[C@@H]1O[C@H](O[C@@H]2[C@@H](Oc3cc(O)c4c(c3)O[C@H](c3ccc(O)cc3)CC4=O)O[C@@H](CO)[C@@H](O)[C@H]2O)[C@@H](O)[C@H](O)[C@@H]1O | -28.2% [at 25.6 µM] (inactive) | – |
| COC(=O)N1CCC2(CCCN(C(=O)Nc3ccc(OC)cc3)C2)CC1 | -12% (inactive) | – |
| CN(Cc1ccco1)c1nc(-c2cccnc2)nc2ccccc12 | -8.92% [at 2.29 µM] (inactive) | – |
| COc1ccc2c(c1)c(=O)oc1c(C)c(OCC(=O)N3CCc4ccccc4C3)ccc12 | – | 1 µM (active) |
| CC(=O)Nc1ccc(NC(=O)c2ccccc2CC[N+](=O)[O-])cc1 | -19.2% (inactive) | – |
| COc1ccc(CCN2C(=O)C(O)=C(C(=O)c3ccco3)C2c2cccs2)cc1OC (centres undefined) | – | 1.41 µM (active) |
| N#C/C(=C\c1ccc(Oc2ccc(C(F)(F)F)cc2[N+](=O)[O-])cc1)c1nc2ccccc2[nH]1 | – | 3.98 µM (active) |
| CC(C)(CC(=O)Nc1ccccc1)C(=O)O | 4.33% [at 11.4 µM] (inactive) | – |
| COc1ccc2[nH]c(=O)c(CN(CCO)C(=O)c3cccs3)cc2c1 | -14.4% (inactive) | – |
| CC(=O)OC[C@@H]1O[C@@H](O/N=C2/C[C@@H](O)[C@@H](O)[C@@H]3[C@@H]4C(=O)N(c5cccc(Oc6ccccc6)c5)C(=O)[C@H]4CC[C@@H]23)[C@H](OC(C)=O)[C@H](OC(C)=O)[C@@H]1OC(C)=O | 20.1% [at 11.4 µM] (inactive) | – |
| O=C(Cn1ccc(=O)[nH]c1=O)Nc1ccc(C(=O)O)c(O)c1 | -4.1% [at 11.4 µM] (inactive) | – |
| Cc1cc(C(=O)C(=O)NC(C)C)c(C)n1-c1ccc([N+](=O)[O-])cc1 | -6.96% (inactive) | – |
| Cc1cc(Oc2ccc(-c3ccccc3)cc2)nc(N2CCOCC2)n1 | – | 3.98 µM (active) |
| CCOc1cc(C)c(S(=O)(=O)Nc2ccc3cn[nH]c3c2)cc1C | – | 2.82 µM (active) |
| Oc1c(CN2CCN(c3ccccc3)CC2)cc(Br)c2cccnc12 | 7.75% [at 11.4 µM] (inactive) | – |
| CNc1ccnc(-c2ccccc2C(F)(F)F)n1 | 1.23% [at 2.29 µM] (inactive) | – |

| SMILES | activity, negative = inhibition | AC50 |
| --- | --- | --- |
| COc1cc(/C=C(/C#N)c2nc3ccccc3[nH]2)ccc1OCC(=O)Nc1ccccc1C | – | 3.16 µM (active) |
| COc1ccccc1N1CCN(CCCCN2C(=O)CCC2=O)CC1 | – | 3.98 µM (active) |
| CNC(=O)c1c(I)c(C(=O)NCC(=O)Nc2c(I)c(C(=O)O)c(I)c(C(=O)NCCO)c2I)c(I)c(N(C)C(C)=O)c1I | – | inactive |
| c1ccc(Nc2ncnc3ccc(-c4cccnc4)cc23)cc1 | 5.26% [at 2.29 µM] (inactive) | – |
| O=C(Nc1ccccc1)N1CC[C@@]2(CCCN(C(=O)c3cc(C(F)(F)F)cc(C(F)(F)F)c3)C2)C1 | 0.313% (inactive) | – |
| Cc1ccccc1/C=C\C1=NCCN1 | 16.2% (inactive) | – |
| Cc1nc2ccccn2c1C(=O)CSc1ccccc1Cl | – | 11.2 µM (active) |
| CCOC(=O)CCN1C(=O)[C@H]2[C@@H]3[C@H](O)[C@H](O)CC(=O)[C@H]3CC[C@H]2C1=O | 14.8% [at 11.4 µM] (inactive) and 4.05% [at 11.4 µM] (inactive) | – |
| CN(C)c1ncc2nc(-c3ccc(Cl)cc3)c(=O)n(C)c2n1 | 5.21% (inactive) | – |
| COCCNC(=O)c1ccc2c(c1)nc(C)n2-c1cc(OC)c(OC)c(OC)c1 | 12.1% (inactive) | – |
| O=C(C[C@@H]1C=Cc2ccccc2N1C(=O)c1ccccc1)c1ccccc1 | – | 2.51 µM (active) |
| O=C(/C=C/c1ccc(Cl)cc1)NCCN1CCOCC1 | -18.9% (inactive) | – |
| O=S(=O)(/N=C(/Nc1ccc(F)cc1F)c1ccc(Cl)cc1)c1ccccc1 | -6.77% (inactive) | – |
| C[C@](O)(C(=O)Nc1ccc(S(=O)(=O)c2ccccc2)cc1)C(F)(F)F | -10.9% (inactive) | – |
| CCn1c(=O)[nH]c2cc(Cl)c(Cl)cc21 | 7.2% (inactive) | – |
| CC(/C=C1\N=C(SCc2ccccc2Cl)SC1=O)=C\c1ccccc1 | – | 1.58 µM (active) |
| CC1(C)N=C(N)N=C(N)N1CCCCc1ccccc1 | 1.42% [at 11.4 µM] (inactive) | – |
| CN1C2C=C(N(CCc3c[nH]c4ccccc34)C(=O)c3ccc(Cl)cc3)CC1CC2 (centres undefined) | – | 1.78 µM (active) |
| COCCNC(=O)c1onc(CSc2ccc(Cl)cc2)c1C(=O)O | – | 5.01 µM (active) |
| O=C(O)c1cc(N=Cc2ccccc2O)cc(C(=O)O)c1 | 7.44% [at 11.4 µM] (inactive) | – |
| C=Cc1c(C)c2cc3nc(cc4[nH]c(cc5nc(cc1[nH]2)C(C)=C5CCC(=O)O)c(CCC(=O)OC)c4C)[C@@]1(C)C3=CC=C(C(=O)OC)[C@H]1C(=O)OC (tested in a mixture with another compound) | – | 1.26 µM (active) |
| COc1ccccc1-c1cc(Nc2ccc(F)cc2)ncn1 | -2.06% [at 2.29 µM] (inactive) | – |
| Cc1cc(C)n2nc(SCc3cc(=O)oc4ccc5ccccc5c34)nc2n1 | – | 8.91 µM (active) |
| COCCNc1nc(-c2ccccc2OC)nc2ccccc12 | 5.14% [at 2.29 µM] (inactive) | – |
| COc1ccc(OC)c(C2CC(=O)C3=C(C2)NC(=O)CC3c2ccc(O)c(OC)c2)c1 (centres undefined) | – | 11.2 µM (active) |
| CO[C@@H]1COC(=O)C/C=C\[C@H](C)[C@@H](NS(=O)(=O)c2ccc(C)cc2)COC(=O)C/C=C\[C@@H]1C | -12.8% [at 11.4 µM] (inactive) and 11% [at 11.4 µM] (inactive) | – |
| O=C(Cc1ccccc1)N/N=C/c1ccccc1OCc1ccc(Cl)cc1 | – | 7.94 µM (active) |
